Data as given in the supplement of paper PMC11001985.
Values without a mark were called inactive.

Compound: C#CCNC(=O)CCSSCCC(=O)NCCc1ccc(C=O)c(C=O)c1
Assay: lysine labeling ratio R10:1 (500 µM / 50 µM probe), SILAC-ABPP in living cells; higher = lower intrinsic lysine reactivity toward the probe, active = 2 or less
Conditions: HeLa; probe concentrations 500 vs 50 µM
Outline: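 In PBS at room temperature, living HeLa cells grown with SILAC light or heavy labels were treated with 50 µM or 500 µM of an alkyne-tagged, disulfide-linked lysine probe, with label swaps in both directions. Analysis was by LC-MS/MS on a TIMS-TOF Pro after click to biotin-azide, neutravidin capture and DTT release. For each lysine, R is the median across forward and reverse replicates of the filtered median high-probe/low-probe MS1 peptide ratio, capped at 20.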

Chain of UniProt P78310 (P78310 whole entry): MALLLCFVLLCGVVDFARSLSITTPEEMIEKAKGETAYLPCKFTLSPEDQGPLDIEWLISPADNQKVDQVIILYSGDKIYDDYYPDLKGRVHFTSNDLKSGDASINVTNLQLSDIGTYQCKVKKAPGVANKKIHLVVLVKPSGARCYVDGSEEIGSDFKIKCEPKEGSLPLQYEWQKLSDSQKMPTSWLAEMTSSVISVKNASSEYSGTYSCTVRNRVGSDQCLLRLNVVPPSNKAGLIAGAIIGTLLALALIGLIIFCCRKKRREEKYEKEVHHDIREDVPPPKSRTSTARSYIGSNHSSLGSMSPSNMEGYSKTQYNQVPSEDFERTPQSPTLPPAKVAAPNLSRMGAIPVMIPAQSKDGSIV
Chain of UniProt P21333 (P21333 whole entry): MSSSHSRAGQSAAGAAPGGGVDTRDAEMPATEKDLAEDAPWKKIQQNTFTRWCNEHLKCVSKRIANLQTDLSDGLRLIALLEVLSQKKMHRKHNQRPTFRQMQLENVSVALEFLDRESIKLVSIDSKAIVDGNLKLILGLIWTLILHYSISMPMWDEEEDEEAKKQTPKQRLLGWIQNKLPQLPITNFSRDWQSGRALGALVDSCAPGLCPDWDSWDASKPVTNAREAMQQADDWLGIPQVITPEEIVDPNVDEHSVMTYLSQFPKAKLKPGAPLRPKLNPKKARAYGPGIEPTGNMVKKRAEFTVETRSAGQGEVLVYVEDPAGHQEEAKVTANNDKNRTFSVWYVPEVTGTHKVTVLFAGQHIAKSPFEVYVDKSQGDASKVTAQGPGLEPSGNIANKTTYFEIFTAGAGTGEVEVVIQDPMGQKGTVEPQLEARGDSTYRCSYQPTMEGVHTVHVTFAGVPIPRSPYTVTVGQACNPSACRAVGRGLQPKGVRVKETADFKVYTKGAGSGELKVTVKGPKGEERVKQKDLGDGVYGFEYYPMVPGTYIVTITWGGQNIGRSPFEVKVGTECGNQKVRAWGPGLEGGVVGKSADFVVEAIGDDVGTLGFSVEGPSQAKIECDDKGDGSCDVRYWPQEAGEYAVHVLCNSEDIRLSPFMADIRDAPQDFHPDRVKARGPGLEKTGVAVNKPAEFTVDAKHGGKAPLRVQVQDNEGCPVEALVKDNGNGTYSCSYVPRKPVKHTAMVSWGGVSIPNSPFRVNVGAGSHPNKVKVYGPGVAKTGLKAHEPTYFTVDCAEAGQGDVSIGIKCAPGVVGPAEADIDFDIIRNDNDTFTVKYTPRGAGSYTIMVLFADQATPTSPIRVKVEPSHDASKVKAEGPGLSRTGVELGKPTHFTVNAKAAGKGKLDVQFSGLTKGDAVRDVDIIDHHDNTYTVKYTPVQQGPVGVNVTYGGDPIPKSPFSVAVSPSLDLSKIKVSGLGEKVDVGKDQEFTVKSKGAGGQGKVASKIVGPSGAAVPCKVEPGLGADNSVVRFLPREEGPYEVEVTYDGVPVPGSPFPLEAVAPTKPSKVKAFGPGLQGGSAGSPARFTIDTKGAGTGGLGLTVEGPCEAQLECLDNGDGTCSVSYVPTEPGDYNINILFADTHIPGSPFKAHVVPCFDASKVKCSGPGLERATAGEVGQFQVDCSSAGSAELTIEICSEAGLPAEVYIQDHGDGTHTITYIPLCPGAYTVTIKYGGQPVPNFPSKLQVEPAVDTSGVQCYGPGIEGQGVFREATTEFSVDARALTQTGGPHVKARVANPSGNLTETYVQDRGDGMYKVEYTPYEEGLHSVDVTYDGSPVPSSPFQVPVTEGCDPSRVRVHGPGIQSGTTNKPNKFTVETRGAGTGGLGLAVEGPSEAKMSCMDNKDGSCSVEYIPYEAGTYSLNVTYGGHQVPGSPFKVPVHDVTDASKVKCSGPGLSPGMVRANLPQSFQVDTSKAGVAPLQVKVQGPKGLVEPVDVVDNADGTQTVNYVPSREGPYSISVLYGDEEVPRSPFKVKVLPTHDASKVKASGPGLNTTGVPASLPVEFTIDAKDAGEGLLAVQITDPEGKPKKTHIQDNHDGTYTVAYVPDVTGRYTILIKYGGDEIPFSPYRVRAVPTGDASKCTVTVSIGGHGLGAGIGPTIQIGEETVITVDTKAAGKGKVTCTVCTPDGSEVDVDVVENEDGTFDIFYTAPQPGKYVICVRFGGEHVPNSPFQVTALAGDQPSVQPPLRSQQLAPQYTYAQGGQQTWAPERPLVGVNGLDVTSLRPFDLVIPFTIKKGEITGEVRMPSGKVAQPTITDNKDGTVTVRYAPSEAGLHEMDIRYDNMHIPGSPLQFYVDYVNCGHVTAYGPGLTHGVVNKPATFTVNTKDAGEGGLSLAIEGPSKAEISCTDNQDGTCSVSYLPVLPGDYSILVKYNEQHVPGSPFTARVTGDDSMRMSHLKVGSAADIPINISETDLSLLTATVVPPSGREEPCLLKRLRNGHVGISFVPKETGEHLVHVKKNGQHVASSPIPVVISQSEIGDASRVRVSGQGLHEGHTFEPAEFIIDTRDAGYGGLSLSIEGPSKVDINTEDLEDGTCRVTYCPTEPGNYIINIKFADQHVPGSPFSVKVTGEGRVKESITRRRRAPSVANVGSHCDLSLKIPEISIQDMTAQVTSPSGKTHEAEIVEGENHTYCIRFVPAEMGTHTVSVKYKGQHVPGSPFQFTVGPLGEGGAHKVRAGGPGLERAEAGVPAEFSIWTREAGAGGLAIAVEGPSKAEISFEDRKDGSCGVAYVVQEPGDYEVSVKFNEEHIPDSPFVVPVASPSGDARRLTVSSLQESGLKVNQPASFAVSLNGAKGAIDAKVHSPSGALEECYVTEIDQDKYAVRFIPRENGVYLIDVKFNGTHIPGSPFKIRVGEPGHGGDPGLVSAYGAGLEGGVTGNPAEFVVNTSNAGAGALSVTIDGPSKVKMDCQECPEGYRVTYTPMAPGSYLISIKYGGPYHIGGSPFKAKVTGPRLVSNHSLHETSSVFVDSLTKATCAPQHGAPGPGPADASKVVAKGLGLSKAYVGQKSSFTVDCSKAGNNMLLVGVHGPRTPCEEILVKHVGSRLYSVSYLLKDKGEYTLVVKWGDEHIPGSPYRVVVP
Chain of UniProt Q9Y6N7 (Q9Y6N7 whole entry): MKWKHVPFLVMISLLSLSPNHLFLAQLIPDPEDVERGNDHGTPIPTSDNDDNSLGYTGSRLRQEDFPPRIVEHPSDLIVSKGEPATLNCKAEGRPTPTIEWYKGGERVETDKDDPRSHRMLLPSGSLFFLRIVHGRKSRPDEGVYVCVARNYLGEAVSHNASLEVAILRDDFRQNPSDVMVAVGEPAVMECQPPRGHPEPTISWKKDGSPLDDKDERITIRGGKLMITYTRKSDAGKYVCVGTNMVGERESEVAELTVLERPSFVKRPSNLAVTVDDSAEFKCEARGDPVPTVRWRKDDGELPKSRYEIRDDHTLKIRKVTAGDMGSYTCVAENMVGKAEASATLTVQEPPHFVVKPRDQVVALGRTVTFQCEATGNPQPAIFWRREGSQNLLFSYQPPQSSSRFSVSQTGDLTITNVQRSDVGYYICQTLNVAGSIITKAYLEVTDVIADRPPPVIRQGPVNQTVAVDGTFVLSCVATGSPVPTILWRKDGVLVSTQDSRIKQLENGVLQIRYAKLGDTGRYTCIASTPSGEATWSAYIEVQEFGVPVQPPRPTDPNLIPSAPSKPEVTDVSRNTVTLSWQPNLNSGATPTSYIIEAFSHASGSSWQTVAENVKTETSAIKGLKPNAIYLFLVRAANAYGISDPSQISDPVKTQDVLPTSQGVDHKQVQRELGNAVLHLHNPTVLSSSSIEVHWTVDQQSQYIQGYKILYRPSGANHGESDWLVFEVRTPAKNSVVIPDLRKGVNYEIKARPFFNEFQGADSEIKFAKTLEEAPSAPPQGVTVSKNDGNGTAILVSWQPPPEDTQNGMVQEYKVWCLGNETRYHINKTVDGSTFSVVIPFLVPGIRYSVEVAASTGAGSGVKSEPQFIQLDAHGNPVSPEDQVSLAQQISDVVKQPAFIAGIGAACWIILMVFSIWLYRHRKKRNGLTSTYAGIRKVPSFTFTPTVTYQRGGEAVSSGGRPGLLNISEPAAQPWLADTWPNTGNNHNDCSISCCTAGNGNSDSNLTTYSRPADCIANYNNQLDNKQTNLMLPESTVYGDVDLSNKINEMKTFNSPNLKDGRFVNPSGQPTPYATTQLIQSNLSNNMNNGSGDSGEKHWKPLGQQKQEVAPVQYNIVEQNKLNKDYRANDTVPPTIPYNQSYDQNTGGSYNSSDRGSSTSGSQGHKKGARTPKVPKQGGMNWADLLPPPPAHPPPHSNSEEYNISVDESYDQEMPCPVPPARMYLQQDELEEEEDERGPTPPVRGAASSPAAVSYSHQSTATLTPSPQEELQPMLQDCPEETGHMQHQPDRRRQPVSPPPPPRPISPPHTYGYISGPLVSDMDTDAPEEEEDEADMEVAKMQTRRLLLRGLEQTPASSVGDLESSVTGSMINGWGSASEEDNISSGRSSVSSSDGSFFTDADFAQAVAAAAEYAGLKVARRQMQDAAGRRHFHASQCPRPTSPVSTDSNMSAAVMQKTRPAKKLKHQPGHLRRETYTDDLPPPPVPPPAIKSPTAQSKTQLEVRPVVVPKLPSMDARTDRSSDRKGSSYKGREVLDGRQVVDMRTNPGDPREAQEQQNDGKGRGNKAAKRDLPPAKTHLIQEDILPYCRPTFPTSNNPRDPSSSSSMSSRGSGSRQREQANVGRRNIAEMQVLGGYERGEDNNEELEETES
Chain of UniProt Q8NC51 (Q8NC51 whole entry): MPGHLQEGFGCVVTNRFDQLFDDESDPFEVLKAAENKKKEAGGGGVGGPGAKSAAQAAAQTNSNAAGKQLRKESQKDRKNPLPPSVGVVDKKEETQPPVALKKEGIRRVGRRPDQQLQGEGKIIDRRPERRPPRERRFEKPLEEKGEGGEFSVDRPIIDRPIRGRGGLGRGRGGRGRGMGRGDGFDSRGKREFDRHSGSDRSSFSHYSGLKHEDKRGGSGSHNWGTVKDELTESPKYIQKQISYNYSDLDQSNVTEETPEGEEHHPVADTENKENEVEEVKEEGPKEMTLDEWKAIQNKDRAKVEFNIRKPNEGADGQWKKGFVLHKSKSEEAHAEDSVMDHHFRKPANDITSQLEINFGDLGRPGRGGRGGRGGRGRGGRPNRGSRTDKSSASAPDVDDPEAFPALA

Target | lysine labeling ratio R10:1
UniProt Q8WXI7 (lysine site: K13228) | 11.9
ROBO1 (lysine site: K516) (UniProt Q9Y6N7) | 4.56
RPS3A (lysine site: K152) (UniProt P61247) | 3.85
LDLR (lysine site: K783) (UniProt P01130) | 3.22
MYH9 (lysine site: K1845) (UniProt P35579) | 1.57 (active)
PDIA4 (lysine site: K637) (UniProt P13667) | 2.44
CXADR (lysine site: K88) (UniProt P78310) | 1.11 (active)
TLN1 (lysine site: K1948) (UniProt Q9Y490) | 0.788 (active)
UniProt Q16352 (lysine site: K290) | 1.71 (active)
HSPA8 (lysine site: K512) (UniProt P11142) | 7.92
UniProt P20591 (lysine site: K505) | 2.52
DDX3X (lysine site: K491) (UniProt O00571) | 2.59
RPS3A (lysine site: K63) (UniProt P61247) | 1.79 (active)
SPTAN1 (lysine site: K250) (UniProt Q13813) | 1.09 (active)
UniProt P62280 (lysine site: K32) | 4.32
FLNA (lysine site: K2417) (UniProt P21333) | 4.07
SERBP1 (lysine site: K303) (UniProt Q8NC51) | 2.74
